Compound activity (PubChem BioAssay)
AMA1 RON2 block: qHTS for Inhibitors of AMA1-RON; Towards Development of Antimalarial Drug Lead: Primary Screen; AlphaScreen AMA1-biotinylated RON2 peptide binding; AID 720542, 2013; Plasmodium falciparum AMA1 (3D7) - RON2 peptide interaction; Potency, µM (highest dose often 58.2 µM), hits mostly inhibitors; actives 0.2% (n = 360,000); further: nearly all actives have a fitted effect of over 45% in size
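AMA1 (3D7) with his tag at 25 nM final met compounds first, then biotinylated RON2 peptide at 25 nM; detection used donor plus acceptor beads, 10 µg/mL apiece, read by AlphaScreen after 30 min at room temperature.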
Shiga toxin inh: A qHTS for Small Molecule Inhibitors of Shiga Toxin | actives 9.2% (n = 290,000) | Vero cells, Shiga toxin protein synthesis inhibition reporter | inhibition, % at 38.7 µM; in the data active means inhibition mostly above about 28%, no sharp cut-off; inactive means mostly below about 43%
AmpC inh detg: qHTS Inhibitors of AmpC Beta-Lactamase (assay with detergent) | AID 485294, 2010 | P00811 | actives 0.041% (n = 370,000) | AmpC hydrolysis of nitrocefin, absorbance 480 nm, 0.01% Triton | Potency, µM (doses to about 114 µM), most hits filed as inhibitors; further: nearly all actives have a fitted effect of over 25% in size
Target sequence (P00811 whole entry, looked up): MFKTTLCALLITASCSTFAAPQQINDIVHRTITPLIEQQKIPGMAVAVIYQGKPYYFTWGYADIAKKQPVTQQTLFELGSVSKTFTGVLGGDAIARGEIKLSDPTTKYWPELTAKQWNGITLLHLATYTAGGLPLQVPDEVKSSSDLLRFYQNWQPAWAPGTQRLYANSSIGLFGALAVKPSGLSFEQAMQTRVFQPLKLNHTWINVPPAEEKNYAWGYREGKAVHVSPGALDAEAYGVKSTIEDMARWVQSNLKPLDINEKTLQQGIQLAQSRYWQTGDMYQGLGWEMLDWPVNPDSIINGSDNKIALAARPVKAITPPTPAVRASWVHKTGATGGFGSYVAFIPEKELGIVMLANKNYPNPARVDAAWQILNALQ
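AmpC (5.3 nM in the dispensed reagent) in 20 mM phosphate pH 7.0 with 0.01% (detergent screen) or 0.0001% Triton X-100 was preincubated with compounds for 15 min at room temperature. Nitrocefin was then added from an 800 uM solution, and hydrolysis was followed at 480 nm.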
AmpC inh no detg: qHTS Inhibitors of AmpC Beta-Lactamase (assay without detergent). P00811. AmpC nitrocefin hydrolysis, absorbance 480 nm, 0.0001% Triton. Potency, µM (series often up to 57.1 µM), actives largely listed as inhibitors. actives 0.52% (n = 330,000). AID 485341, 2010; further: nearly all actives have a fitted effect of over 20% in size
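20 mM phosphate pH 7.0 + 0.01% (detergent screen) or 0.0001% Triton X-100; 5.3 nM AmpC reagent; cpd preinc 15 min RT; nitrocefin (800 uM stock) to start; A480 q20 s × 4 min; Activity was normalised to no-enzyme and no-compound control wells.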
Cycloheximide cs: Cycloheximide Counterscreen for Small Molecule Inhibitors of Shiga Toxin; cell reporter, cycloheximide protein synthesis inhibition counterscreen; max response, %; actives 12% (n = 300,000); in the data active means max response mostly above about 13%, no sharp cut-off; inactive means mostly below about 14%; further: read at 38.3 µM for the half of the compounds with a filed dose
SARS PLP yeast: qHTS of Yeast-based Assay for SARS-CoV PLP | S. cerevisiae expressing SARS-CoV PLpro, growth rescue | Potency, µM (top dose mostly 32.9 µM), usual class: activators | actives 0.19% (n = 330,000) | AID 485353, 2010; calls by dose curve; further: nearly all actives have a fitted effect of over 55% in size
Numbers stand for hits; . = inactive; ? = inconclusive; / = no result shown; ! = repeats disagree; [ ] = another dose, or the depositor's remark. This is one part of a sample in which hits are shown more often than they occur. Unless noted, the call rests on the fitted dose curve; in most records, active means well fitted curve in the direction sought with a large enough effect; inconclusive means small, poorly fitted or top-dose-only effect, or another doubt; inactive means no such curve, though single readings can be large; an effect the other way counts as inactive or inconclusive.

SMILES | AMA1 RON2 block | Shiga toxin inh | AmpC inh detg | AmpC inh no detg | Cycloheximide cs | SARS PLP yeast
O=C(Nc1ccc(S(=O)(=O)N2CCOCC2)cc1)c1nn(-c2ccc(F)cc2)ccc1=O | . | . | . | . | . | .
O=C1OC(/C=C/c2ccc(Cl)cc2)=NC/1=C/c1ccco1 | . | . | . | . | 24 | .
COc1ccc(C(=O)NCc2ccc(-c3nc4ccccc4s3)cc2)cc1OC | . | . | . | . | . | .
C[C@@H]1CN([C@@H](C)CO)S(=O)(=O)c2ccc(Br)cc2O[C@H]1CN(C)Cc1ccncc1 | . | / | / | / | / | /
Cc1cc(NC(=O)C2CC2)ncc1NC(=O)c1ccccn1 | . | 71 | . | . | 40 | .
COc1ccccc1NC(=O)c1ccc(N)cc1 | . | 60 | . | . | 16 | .
CC(C)Cc1nnc(NC(=O)CSc2ccccn2)s1 | . | . | . | . | 23 | .
COc1ccc(/C=C/C(=O)c2ccc[nH]2)cc1OC | . | . | ? | . | 30 | .
Cc1ccc2nc(NC(=O)CSc3[nH]c(=O)ncc3C)sc2c1 | / | . | . | / | 27 | /
CN1C(=O)/C(=C\c2ccco2)N=C1c1ccc(Cl)cc1Cl | . | 74 | . | . | 28 | .
C[C@H]1CN([C@@H](C)CO)C(=O)c2cc(C#Cc3cccnc3)cnc2O[C@H]1CN(C)Cc1ccc(F)cc1 | . | / | / | / | / | /
O=C(N/N=C/c1ccc(O)cc1O)/C(=C/c1ccccc1)CCO | . | . | . | . | 19 | ?
COc1cc(/C=C/C(=O)O)cc(S(=O)(=O)N2CCc3ccccc32)c1OC | . | . | . | . | . | .
O=S(=O)(c1ccccc1)N1CCCc2ccccc21 | / | . | ? | . | . | .
COc1ccc(/C=N/NC(=O)/C(=C/c2ccccc2)CCO)cc1 | . | . | . | . | 12 | .
CC1CCC2C(=O)N(c3cccc(C(=O)Nc4ccc(F)cc4)c3)C(=O)C2C1 (centres undefined) | . | . | ? | . | . | .
C/C(CC(=O)Nc1cc(Cl)ccc1C)=N\NC(=O)C(=O)N1CCCC1 | . | . | . | . | 17 | .
NC(=O)C1CCN(C(=O)Cn2c(-c3cccs3)cc3ccccc32)CC1 | / | / | . | / | / | /
CN1C(N)=NC(=O)/C1=C/c1ccc(OC(F)(F)F)cc1 | . | 41 | ? | . | 33 | .
COc1ccc(C(=O)NC(=S)NCc2ccco2)cc1 | . | 44 | . | . | 22 | .
O=[N+]([O-])c1ccc(N=Nc2c(Cl)cc(O)cc2Cl)cc1 | ? | 111 | . | . | 29 | .
CCc1cc2c(=O)c(-c3nc4ccccc4n3C)c(C)oc2c(CN2CCN(C)CC2)c1O | / | . | . | . | . | .
COc1ccc(C(=O)NCC(c2ccco2)S(=O)(=O)c2ccccc2)cc1 (centres undefined) | / | / | . | / | / | /
Cc1occc1C(=O)N/N=C/c1sc(N2CCOCC2)nc1-c1ccccc1 | . | . | ? | . | . | .
Cc1ccc(NC(=O)NC(=S)NC(=O)c2ccccc2)cc1 | . | 88 | . | . | 48 | .
SMILES | AMA1 RON2 block | Shiga toxin inh | AmpC inh detg | AmpC inh no detg | Cycloheximide cs | SARS PLP yeast
O=C(NC1CCCCC1)C(=O)N(Cc1cccnc1)C(C(=O)NCc1ccco1)c1ccccc1 (centres undefined) | / | . | . | . | . | .
O=C(Nc1cccnc1)c1ccc2snnc2c1 | . | . | ? | . | . | .
O=c1[nH]ncc2c3ccccc3n(Cc3ccccc3)c12 | . | . | . | . | . | .
O=C(CSc1ncnc2c1oc1ccccc12)c1cccs1 | . | 42 | . | . | 23 | .
Cc1ccc(-c2nc(CS(=O)CC(=O)NCCN3CCCCC3C)c(C)o2)cc1 (centres undefined) | . | . | . | . | . | .
O=C(NNC(=O)c1cc(-c2ccncc2)nc2ccccc12)c1cccc(Cl)c1 | . | / | ? | ? | / | .
O=C(NCc1ccc2c(c1)OCO2)c1cc([N+](=O)[O-])ccc1N1CCCCC1 | . | . | . | . | . | .
